Screening data: PubChem, National Center for Advancing Translational Sciences (NCATS)
RE007 growth inh = qHTS Assay for Inhibitors of the HIV-1 protein Vpr. S. pombe RE007 Vpr strain, BacTiter-Glo ATP luminescence, 24 h. AID 651644, 2012. Potency, µM (titrated, usually from 92.2 µM), usual class: inhibitors. 360,000 tested, 0.21% active; active = well fitted falling curve with a large enough effect; inconclusive = small, poorly fitted or top-dose-only effect; inactive = no such curve, though single readings can be large or run the other way; also: nearly all actives have a fitted effect of over 50% in size
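Fission yeast strain RE007, carrying one chromosomally integrated HIV-1 vpr copy, was seeded at OD 0.01 in PMG+AL medium with 23 nL pinned compound. After 24 h at 30 °C and 99% humidity, viability was read by BacTiter-Glo luminescence.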
FBPA Giardia inh = qHTS Assay for Inhibitors of Fructose-1,6-bisphosphate Aldolase from Giardia Lamblia; A8B2U2; purified Giardia FBPA; Potency, µM (titrated, usually from 59.6 µM), most hits filed as inhibitors; 290,000 tested, 0.71% active; AID 2451, 2010; also: nearly all actives have a fitted effect of over 55% in size
Target sequence (A8B2U2 whole entry, looked up): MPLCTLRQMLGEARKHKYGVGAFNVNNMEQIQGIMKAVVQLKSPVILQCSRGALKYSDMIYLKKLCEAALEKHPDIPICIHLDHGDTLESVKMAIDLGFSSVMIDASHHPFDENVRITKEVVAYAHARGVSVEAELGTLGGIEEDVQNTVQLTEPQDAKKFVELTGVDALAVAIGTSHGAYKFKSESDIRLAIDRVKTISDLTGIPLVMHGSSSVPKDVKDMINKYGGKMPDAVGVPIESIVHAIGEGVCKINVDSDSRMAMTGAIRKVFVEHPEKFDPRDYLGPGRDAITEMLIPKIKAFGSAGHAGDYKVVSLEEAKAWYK
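40 nM FBPA preincubated 10 min at RT with compound (up to 57.5 uM final), then substrate plus GAPDH/TPI/NAD/arsenate coupling and diaphorase/resazurin added. Fluorescence read after 20 min at RT, 525/598 nm.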
Tb PYK inh = qHTS of Trypanosoma Brucei Inhibitors. TbPYK enzyme, Kinase-Glo Plus ATP luminescence, 45 min. Potency, µM (series often up to 76.8 µM), most hits filed as inhibitors. pyruvate kinase (Trypanosoma brucei), Q57TT1. 410,000 tested, 0.12% active; also: nearly all actives have a fitted effect of over 50% in size
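Assay buffer: 50 mM TEA pH 7.2, 100 mM KCl, 10 mM MgCl2, 0.05% BSA, 0.01% Tween-20. Pyruvate kinase from T. brucei plus substrate met compound, then ADP (130 uM final). Luminescence was read post 45 min RT.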
LmPK inh = qHTS Assay for Inhibitors of Leishmania Mexicana Pyruvate Kinase (LmPK); Q27686; purified LmPK, Kinase-Glo ATP luminescence, 1 h; Potency, µM (series often up to 57.5 µM), actives largely listed as inhibitors; 290,000 tested, 0.37% active; AID 1721, 2009
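Purified LmPK (0.1 nM) converted ADP (0.1 mM) to ATP with PEP (0.5 mM) in imidazole buffer pH 7.2 with KCl and MgCl2, 1 h at room temperature. ATP was read by Kinase-Glo luminescence; data normalized to uninhibited and no-enzyme controls.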
Each line names hits and unclear results; the compound was inactive in the other large screens. An excerpt weighted towards active compounds, which were near 0.95% of everything screened. Unless noted, calls follow the shape of the dose curve; as a rule, active = well fitted curve in the direction sought with a large enough effect; inconclusive = small, poorly fitted or top-dose-only effect, or another doubt; inactive = no such curve, though single readings can be large; an effect the other way counts as inactive or inconclusive.

COc1ccc(/C=C2\SC(c3ccc(C)cc3)=NC2=O)cc1OC	FBPA Giardia inh inconclusive, Tb PYK inh 8.91µM, LmPK inh inconclusive
CC(C)=CCC1=C(OCC(=O)O)C(=O)c2ccccc2C1=O	RE007 growth inh inconclusive, FBPA Giardia inh 1.26µM
O=C(O)C[C@@H]1C(=O)O[C@@H]2C(COC(=O)c3cc(O)c(O)c(O)c3)O[C@@H](OC(=O)c3cc(O)c(O)c(O)c3)[C@@H](OC(=O)c3cc(O)c(O)c4c3[C@H]1[C@H](O)C(=O)O4)[C@H]2OC(=O)c1cc(O)c(O)c(O)c1 (stereo not given in full)	FBPA Giardia inh 3.97µM (no result: RE007 growth inh, Tb PYK inh)
Cc1nc2ccccc2n1Cc1n[nH]c(=S)n1-c1ccc(Cl)cc1	Tb PYK inh inconclusive
CC1OC(Oc2c(-c3cc(O)c(O)c(O)c3)oc3cc(O)cc(O)c3c2=O)C(O)C(O)C1O (stereo not given)	FBPA Giardia inh 9.98µM
CC(C)=CCC/C(C)=C/CC/C(C)=C/CCC(=O)OC/C=C(\C)CCC=C(C)C	none (no result: RE007 growth inh, FBPA Giardia inh, LmPK inh)
Cc1oc(-c2ccc3c(c2)OCCO3)cc1C(=O)O	RE007 growth inh inconclusive, Tb PYK inh inconclusive, LmPK inh 14.1µM
COC1OC(COC(=O)c2ccccc2)C(OC(=O)c2ccccc2)C1OC(=O)c1ccccc1 (stereo not given)	none
COc1ccc(/C=C2/SC(c3ccc(C)cc3)=NC2=O)cc1OC	FBPA Giardia inh inconclusive, Tb PYK inh inconclusive, LmPK inh inconclusive
CC(C)(C)c1cc(=O)n(-c2ccccc2)[nH]1	FBPA Giardia inh 0.629µM
Cc1cccc(C(=O)n2nc(C)c(S(=O)(=O)N3CCOCC3)c2C)c1	none (no result: RE007 growth inh, FBPA Giardia inh, LmPK inh)
O=C(NCCc1ccc(Cl)cc1)c1ccc2c(c1)N(Cc1ccc(F)cc1Cl)C(=O)CS2	none (no result: RE007 growth inh, FBPA Giardia inh, LmPK inh)
O=C(O)c1ccc(-n2c(-c3ccccc3)n[nH]c2=S)cc1	Tb PYK inh inconclusive
C/C(=N\Nc1ccc(Cl)c(C(=O)O)c1)c1ccccn1	FBPA Giardia inh inconclusive
CCOc1ccc2[nH]c(=O)c(CN(Cc3nnnn3Cc3ccco3)C3CCCCC3)cc2c1	FBPA Giardia inh inconclusive
O=S(=O)(Nc1cc(O)cc2cccnc12)c1ccc(Br)s1	FBPA Giardia inh 3.15µM (no result: RE007 growth inh, Tb PYK inh, LmPK inh)
CN=c1scc(C)n1/N=C/c1ccc2c(c1)OCO2	RE007 growth inh inconclusive, LmPK inh 15.8µM
FC(F)OC(Cl)C(F)(F)F (stereo not given)	none (no result: RE007 growth inh, FBPA Giardia inh, LmPK inh)
Oc1ccc(-c2n[nH]c(=S)n2-c2ccc3c(c2)OCCO3)cc1	Tb PYK inh 4.47µM, LmPK inh inconclusive
S=c1[nH]nc(-c2ccc3ncccc3c2)n1-c1ccc2c(c1)OCCO2	Tb PYK inh 3.55µM, LmPK inh 7.08µM
O=S(=O)(Nc1cc(O)cc2cccnc12)c1ccc(Cl)s1	FBPA Giardia inh 3.15µM (no result: RE007 growth inh, Tb PYK inh, LmPK inh)
Cc1cc2c(cc1C)CN(c1ccccc1)C2	LmPK inh 15.8µM
C/C(=N\Nc1ncc(Cl)cc1Cl)c1ccccn1	RE007 growth inh 22.4µM, LmPK inh inconclusive
Cc1cc(=O)n(CC(=O)NCCC(C)C)c2c1c(C)nn2C	none (no result: RE007 growth inh, FBPA Giardia inh, LmPK inh)
CCCCNc1nc(C#N)nc(Nc2ccccc2)n1	none (no result: RE007 growth inh, Tb PYK inh, LmPK inh)
S=c1[nH]nc(Cn2c(-c3ccccn3)nc3ccccc32)n1-c1ccc2c(c1)OCCO2	Tb PYK inh 15.8µM, LmPK inh inconclusive
Cc1ccc(C)c(CSc2cn(CC(=O)N3CCCC3)c3ccccc23)c1	none (no result: RE007 growth inh, FBPA Giardia inh, LmPK inh)
COc1ccc2c(CNCc3cccs3)c(C(=O)O)n(Cc3ccccc3F)c2c1	none (no result: RE007 growth inh, FBPA Giardia inh, LmPK inh)
COc1cc2cc(CN(Cc3nnnn3Cc3ccco3)C3CCCCC3)c(=O)[nH]c2cc1OC	FBPA Giardia inh 10µM
C[C@@]12CCC[C@H]1[C@@H]1CC[C@H]3C[C@@H](O)CC[C@]3(C)[C@H]1CC2	none (no result: RE007 growth inh, FBPA Giardia inh, LmPK inh)
Oc1cccc(-c2c3nc(c(-c4cccc(O)c4)c4ccc([nH]4)c(-c4cccc(O)c4)c4nc(c(-c5cccc(O)c5)c5ccc2[nH]5)CC4)C=C3)c1	none (no result: RE007 growth inh, FBPA Giardia inh, LmPK inh)
Oc1cccc(N2Cc3ccccc3C2)c1	none
O=[N+]([O-])c1ccc2c(c1)-c1ccccc1C2O (stereo not given)	Tb PYK inh 15.8µM (no result: FBPA Giardia inh, LmPK inh)
CN=c1scc(C)n1/N=C/c1ccc(O)cc1	none
CN(C)c1ccc(/C=N/NC(=O)C2COc3ccccc3O2)o1 (stereo not given)	Tb PYK inh 28.2µM
O=c1cc(CSc2n[nH]c(-c3ccccc3)n2)[nH]c2ccccc12	none (no result: RE007 growth inh, FBPA Giardia inh, LmPK inh)
Cc1ccccc1C(=O)Nc1nnc(SCc2cc(=O)c3c(C)ccc(C)c3[nH]2)s1	none (no result: RE007 growth inh, FBPA Giardia inh, LmPK inh)
